Test results: PubChem BioAssay (NCATS)
Records with an inconclusive call do not appear. Unless noted, calls come from the whole dose curve; as a rule, active = well fitted curve in either direction with a large enough effect (not every such curve was filed as active); inconclusive = small, poorly fitted or top-dose-only effect, or another doubt; inactive = flat fitted curve, though single readings scatter.

Columns and labels:
[1] = AP1 Signaling Pathway (AID 357); details: ME-180 AP-1-bla reporter, EGF-induced, beta-lactamase ratio, 5 h; at 17.2 µM (top of the series) unless noted;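 note: ME-180 reporter cells stimulated with EGF at its EC50 level; % is set by controls: 0 for no effect and ±100 for the full control effect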
Summary of the method: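 Read-out was the 460nm/530nm emission ratio (excitation 405nm) after CCF4 loading for 2.5 hours at room temperature. Cells carried an AP-1-driven beta-lactamase reporter, were stimulated with EC50 EGF plus compound for 5 hours, and AC50 values came from titrations.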

[2] = NFAT Signaling Pathway (AID 444); details: Jurkat NFAT-bla M1, carbachol, beta-lactamase ratio, 5 h; at 17.2 µM (top of the series) unless noted;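 note: carbachol stimulus at about its EC50 of 1 µM final; % is set by controls: 0 for no effect and ±100 for the full control effect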
Summary of the method: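 Jurkat cells carrying an NFAT-driven β-lactamase reporter and co-transfected muscarinic M1 receptor were treated with compound plus carbachol (1 uM final, an EC50 level) for 5 h at 37 °C. CCF4 loading followed for 1 h at RT; 460/530 nm ratio gave %activity.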

[3] = Stat Signaling Pathway (AID 446); details: ME-180 (cervical carcinoma) SIE beta-lactamase reporter, IL-6 stimulated, 5 h; at 17.2 µM (top of the series) unless noted;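 note: ME-180 cervical cancer cells given 40 pM IL-6 alongside compound; SIE-controlled beta-lactamase reporter measured as 460/530 nm FRET emission ratio; % is set by controls: 0 for no effect and ±100 for the full control effect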
Summary of the method: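 IL-6/STAT signaling read in ME-180 cells via an SIE beta-lactamase reporter. Stimulus was 40 pM IL-6 (its AC50) for 5 hrs, so both activation and inhibition register.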

[4] = target: Glucocorticoid receptor (Homo sapiens) (UniProt P04150); assay: GR-GFP Redistribution (AID 450;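 active = compounds whose dose series gives a full or clear partial fitted curve of increased nuclear translocation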; note: potency is the fitted concentration of half-maximal effect)
Chain of Glucocorticoid receptor (Homo sapiens) (P04150 whole entry, looked up): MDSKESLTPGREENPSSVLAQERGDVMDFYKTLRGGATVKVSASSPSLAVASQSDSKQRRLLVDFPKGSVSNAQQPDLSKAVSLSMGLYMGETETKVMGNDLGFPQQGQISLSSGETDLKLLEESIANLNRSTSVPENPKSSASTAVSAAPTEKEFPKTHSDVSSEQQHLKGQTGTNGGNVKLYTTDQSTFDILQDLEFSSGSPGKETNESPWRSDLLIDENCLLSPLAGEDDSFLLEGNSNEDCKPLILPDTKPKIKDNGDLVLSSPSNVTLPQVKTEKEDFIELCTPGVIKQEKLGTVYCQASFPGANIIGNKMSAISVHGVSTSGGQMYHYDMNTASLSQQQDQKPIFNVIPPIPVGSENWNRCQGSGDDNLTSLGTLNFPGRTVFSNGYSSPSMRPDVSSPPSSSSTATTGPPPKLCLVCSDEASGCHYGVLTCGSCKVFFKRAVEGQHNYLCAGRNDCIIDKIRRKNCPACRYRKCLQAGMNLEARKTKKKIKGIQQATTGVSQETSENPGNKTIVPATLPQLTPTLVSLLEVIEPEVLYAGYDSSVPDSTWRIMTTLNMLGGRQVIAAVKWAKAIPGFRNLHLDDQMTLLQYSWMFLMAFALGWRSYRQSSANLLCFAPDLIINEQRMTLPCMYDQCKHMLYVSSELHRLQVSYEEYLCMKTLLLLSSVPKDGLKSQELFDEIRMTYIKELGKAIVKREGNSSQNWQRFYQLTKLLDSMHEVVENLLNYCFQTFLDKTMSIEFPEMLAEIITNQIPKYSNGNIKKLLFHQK

O=S1CCCSC1c1cccnc1 (stereo not drawn)
inactive: activity change, negative = inhibition [1] 5.36% | activity change, negative = inhibition [2] 9.76% | activity, negative = inhibition [3] 2.7% | Potency [4] > 20.6 µM

CCNC(=O)Nn1c(C)nnc1C
inactive: activity change, negative = inhibition [1] 15.4% | activity change, negative = inhibition [2] -5.86% | activity, negative = inhibition [3] 6.6% | Potency [4] > 20.6 µM

Cc1ccc(N2C(=O)[C@@H]3[C@H](C2=O)C2CCCN2[C@@H]3C(=O)c2ccccc2)cc1 (stereo partly drawn)
inactive: activity change, negative = inhibition [1] -15.8% | activity change, negative = inhibition [2] 9.36% | activity, negative = inhibition [3] -3.84% | Potency [4] > 20.6 µM

CC1(C)Cc2c(oc3ncn4ncnc4c23)CO1
inactive: activity change, negative = inhibition [1] -9.2% | activity change, negative = inhibition [2] -1.16% | activity, negative = inhibition [3] 7.25% | Potency [4] > 20.6 µM

CCOCc1nc(N)[nH]c(=O)c1Cc1ccc(OC(C)C)cc1
inactive: activity change, negative = inhibition [1] 1.48% | activity change, negative = inhibition [2] 13.9% | activity, negative = inhibition [3] 9.73% | Potency [4] > 20.6 µM

Nc1nc(NC(=O)Cc2ccccc2)nn1-c1ccccc1
inactive: activity change, negative = inhibition [1] 5.76% | activity change, negative = inhibition [2] 9.17% | activity, negative = inhibition [3] 4.24% | Potency [4] > 20.6 µM

Cc1nnc(SCC(=O)N2CCC(C(N)=O)CC2)s1
inactive: activity change, negative = inhibition [1] 4.41% | activity change, negative = inhibition [2] 5.46% | activity, negative = inhibition [3] 7.13% | Potency [4] > 20.6 µM

N#Cc1c(-c2ccco2)cc(C2CC2)nc1N
inactive: activity change, negative = inhibition [1] -6.96% | activity change, negative = inhibition [2] 9.72% | activity, negative = inhibition [3] -18.4% | Potency [4] > 20.6 µM

COc1cccc(/C=C2/CN(C)CC3=C2OC(N)=C(C#N)C3c2cccc(OC)c2)c1 (stereo not drawn)
inactive: activity change, negative = inhibition [1] -20.4% | activity change, negative = inhibition [2] -0.393% | activity, negative = inhibition [3] -1.9% | Potency [4] > 20.6 µM

NC(=O)C1CCN(CCC(=O)Nc2ccc(Br)cc2)CC1
inactive: activity change, negative = inhibition [1] 11.3% | activity change, negative = inhibition [2] -28.6% | activity, negative = inhibition [3] 5.95% | Potency [4] > 20.6 µM

Cc1nn(C)cc1/C=N/O
inactive: activity change, negative = inhibition [1] 10.9% | activity change, negative = inhibition [2] -0.64% | activity, negative = inhibition [3] 4.83% | Potency [4] > 20.6 µM

CCCn1nnc(NC(=O)c2cc(Br)cc(Br)c2OC)n1
inactive: activity change, negative = inhibition [1] -4.03% | activity change, negative = inhibition [2] -11.1% | activity, negative = inhibition [3] -4.41% | Potency [4] > 20.6 µM

CCOC(=O)c1cc(C)n(-c2ccc(OC)c(OC)c2)c1C
inactive: activity change, negative = inhibition [1] -17.8% | activity change, negative = inhibition [2] -1.46% | activity, negative = inhibition [3] -14.1% | Potency [4] > 20.6 µM

O=C1CCC(=O)N1CN(C(=O)c1ccco1)c1ccc(Cl)c(Cl)c1
inactive: activity change, negative = inhibition [1] -6.31% | activity change, negative = inhibition [2] -5.89% | activity, negative = inhibition [3] 11.1% | Potency [4] > 20.6 µM

CCN(CC)CCCN1C(=O)C(=O)/C(=C(/O)c2ccccc2)C1c1ccccn1 (stereo not drawn)
inactive: activity change, negative = inhibition [1] -0.714% | activity change, negative = inhibition [2] 5.2% | activity, negative = inhibition [3] 3.59% | Potency [4] > 20.6 µM

Cc1[nH]c(=O)[nH]c(=O)c1S(=O)(=O)N1CCCC1
inactive: activity change, negative = inhibition [1] 11.7% | activity change, negative = inhibition [2] -7.3% | activity, negative = inhibition [3] 12% | Potency [4] > 20.6 µM

N#Cc1c2c(c(-c3ccco3)[nH]c1=O)CCCC2
inactive: activity change, negative = inhibition [1] -0.634% | activity change, negative = inhibition [2] 10.5% | activity, negative = inhibition [3] -2.06% | Potency [4] > 20.6 µM

O=C(NCCCN1CCOCC1)C1(c2ccccc2)CCOCC1
inactive: activity change, negative = inhibition [1] 3.71% | activity change, negative = inhibition [2] -0.629% | activity, negative = inhibition [3] 5.62% | Potency [4] > 20.6 µM

CCOc1ccc2nc(NC(NC(=O)CC)(C(=O)OC)C(F)(F)F)sc2c1 (stereo not drawn)
inactive: activity change, negative = inhibition [1] -9.26% | activity change, negative = inhibition [2] 8.42% | activity, negative = inhibition [3] -8.24% | Potency [4] > 20.6 µM

O=C1c2ccccc2C(=O)N1c1ncccn1
inactive: activity change, negative = inhibition [1] 6.61% | activity change, negative = inhibition [2] -3.61% | activity, negative = inhibition [3] 9.87% | Potency [4] > 20.6 µM

CCCOc1cccc(C2/C(=C(/O)c3ccc(F)cc3)C(=O)C(=O)N2CCN(C)C)c1 (stereo not drawn)
inactive: activity change, negative = inhibition [1] 3.27% | activity change, negative = inhibition [2] 2.49% | activity, negative = inhibition [3] -0.187% | Potency [4] > 20.6 µM

Cn1c(N)c(C#N)c(C#N)c1-c1ccccc1
inactive: activity change, negative = inhibition [1] -21.2% | activity change, negative = inhibition [2] 4.54% | activity, negative = inhibition [3] -8.46% | Potency [4] > 20.6 µM

CC1(c2ccco2)NC(=O)NC1=O (stereo not drawn)
inactive: activity change, negative = inhibition [1] 5.26% | activity change, negative = inhibition [2] 1.83% | activity, negative = inhibition [3] 5.48% | Potency [4] > 20.6 µM

CCN(CC)CCN1C(=O)C(=O)/C(=C(/O)c2c(C)[nH]c(C(=O)OC)c2C)C1c1ccco1 (stereo not drawn)
inactive: activity change, negative = inhibition [1] 6.74% | activity change, negative = inhibition [2] -2.14% | activity, negative = inhibition [3] -0.9% | Potency [4] > 20.6 µM

CC1(C)Cc2[nH]c(=O)c(C#N)cc2CS1
inactive: activity change, negative = inhibition [1] 19.5% | activity change, negative = inhibition [2] -1.45% | activity, negative = inhibition [3] 10.8% | Potency [4] > 20.6 µM

CCCCNC(=O)N1CCOCCOCCN(C(=O)NCCCC)CCOCC1
inactive: activity change, negative = inhibition [1] -5.59% | activity change, negative = inhibition [2] 4.17% | activity, negative = inhibition [3] 5.68% | Potency [4] > 20.6 µM

COc1ccc(NC(=O)C2CSC3c4ccccc4C(=O)N23)cc1 (stereo not drawn)
inactive: activity change, negative = inhibition [1] -4.43% | activity change, negative = inhibition [2] -13% | activity, negative = inhibition [3] 4.23% | Potency [4] > 20.6 µM

CC1(C)Cc2nc(N)c(C(=O)NCCO)cc2CO1
inactive: activity change, negative = inhibition [1] 8.22% | activity change, negative = inhibition [2] 3.25% | activity, negative = inhibition [3] 9.02% | Potency [4] > 20.6 µM

CC1C/C=C/C=C/C=C/C=C/C(O[C@@H]2O[C@H](C)[C@@H](O)[C@H](N)[C@@H]2O)CC2OC(O)(CC(O)CC3OC3/C=C/C(=O)O1)CC(O)C2C(=O)O (stereo partly drawn)
inactive: activity change, negative = inhibition [1] 1.3% | activity change, negative = inhibition [2] 0.554% | activity, negative = inhibition [3] 5.83% | Potency [4] > 20.6 µM

O=C(NCCc1ccccc1)/C(=N\O)c1ccccc1
inactive: activity change, negative = inhibition [1] -2.29% | activity change, negative = inhibition [2] 11.6% | activity, negative = inhibition [3] -3.56% | Potency [4] > 20.6 µM

CCOc1ccc(CSC(CC(=O)O)C(=O)O)cc1 (stereo not drawn)
inactive: activity change, negative = inhibition [1] -0.441% | activity change, negative = inhibition [2] -5.85% | activity, negative = inhibition [3] 11.1% | Potency [4] > 20.6 µM

CCNc1nc(Oc2ccccc2)nc(OC(C)C(=O)OCC)n1 (stereo not drawn)
inactive: activity change, negative = inhibition [1] -1.07% | activity change, negative = inhibition [2] 6.54% | activity, negative = inhibition [3] 1.47% | Potency [4] > 20.6 µM

O=C(NCCCNCc1ccccc1)/C(=N\O)c1ccccc1
inactive: activity change, negative = inhibition [1] -2.86% | activity change, negative = inhibition [2] -1.67% | activity, negative = inhibition [3] 4.93% | Potency [4] > 20.6 µM

Cc1cc(C)n(CC(=O)n2c3c(c4ccccc42)CCCC3)n1
inactive: activity change, negative = inhibition [1] 5.13% | activity change, negative = inhibition [2] 0.496% | activity, negative = inhibition [3] 9.09% | Potency [4] > 20.6 µM

CC(C)Cc1nc2n[nH]c(N)c2c2c1CCC2
inactive: activity change, negative = inhibition [1] 2.89% | activity change, negative = inhibition [2] 28.5% | activity, negative = inhibition [3] -5.62% | Potency [4] > 20.6 µM

O=C(O)C1CCCCN1S(=O)(=O)c1cccc2nsnc12 (stereo not drawn)
inactive: activity change, negative = inhibition [1] 0.243% | activity change, negative = inhibition [2] 1.79% | activity, negative = inhibition [3] 5.88% | Potency [4] > 20.6 µM

Cn1c(=O)[nH]c(=O)c2c1nc(N(CCO)Cc1ccccc1)n2Cc1ccccc1Cl
inactive: activity change, negative = inhibition [1] -1.99% | activity change, negative = inhibition [2] -6.08% | activity, negative = inhibition [3] -4.12% | Potency [4] > 20.6 µM

Cc1c(/C(O)=C2/C(=O)C(=O)N(CCN3CCOCC3)C2c2cccnc2)cnn1-c1ccccc1 (stereo not drawn)
inactive: activity change, negative = inhibition [1] -11.6% | activity change, negative = inhibition [2] -1.03% | activity, negative = inhibition [3] -0.626% | Potency [4] > 20.6 µM

CCCc1nc2n[nH]c(N)c2c2c1COC(C)(C)C2
inactive: activity change, negative = inhibition [1] 2.75% | activity change, negative = inhibition [2] -0.018% | activity, negative = inhibition [3] 2.38% | Potency [4] > 20.6 µM

COc1ccc(-n2ccc(=O)c3c2CCCC3=O)cc1
inactive: activity change, negative = inhibition [1] 1.82% | activity change, negative = inhibition [2] 1.88% | activity, negative = inhibition [3] 3.34% | Potency [4] > 20.6 µM

COCCN(CCOC)C(=O)C12CCC(C)(C(=O)C1)C2(C)C (stereo not drawn)
inactive: activity change, negative = inhibition [1] 9.52% | activity change, negative = inhibition [2] 8.02% | activity, negative = inhibition [3] 3.59% | Potency [4] > 20.6 µM

CCOc1ccc(S(=O)(=O)N(C)C)cc1-c1nc2c(C(C)(C)C)nn(C)c2c(=O)[nH]1
inactive: activity change, negative = inhibition [1] 5.08% | activity change, negative = inhibition [2] 8.6% | activity, negative = inhibition [3] -17.2% | Potency [4] > 20.6 µM

O=C(c1ccco1)N1CCN(CCOCCOc2cccc3ccccc23)CC1
inactive: activity change, negative = inhibition [1] 1.08% | activity change, negative = inhibition [2] -2.55% | activity, negative = inhibition [3] -10% | Potency [4] > 20.6 µM

S=C(N=Nc1ccccc1)NNc1ccccc1
inactive: activity change, negative = inhibition [1] 7.8% | activity change, negative = inhibition [2] 14% | activity, negative = inhibition [3] -0.775% | Potency [4] > 20.6 µM

CCCNC(=O)N(C)c1nncnc1C(=O)NC
inactive: activity change, negative = inhibition [1] -9.23% | activity change, negative = inhibition [2] 2.36% | activity, negative = inhibition [3] -3.2% | Potency [4] > 20.6 µM

N#CC1=C(N)N2C(=C(C#N)C1c1ccccc1)Sc1ccccc12 (stereo not drawn)
inactive: activity change, negative = inhibition [1] 17.5% | activity change, negative = inhibition [2] -26.8% | activity, negative = inhibition [3] 3.71% | Potency [4] > 20.6 µM

c1ccc(OCc2nn3c(-c4ccco4)nnc3s2)cc1
inactive: activity change, negative = inhibition [1] 27.2% | activity change, negative = inhibition [2] 1.21% | activity, negative = inhibition [3] -4.83% | Potency [4] > 20.6 µM
